M1 ag parental: nonselective activator or artifact in parental CHO-K1 cells. Fluo-8 calcium fluorescence; scaled to maximal ATP response, vehicle zero. AID 602248. 360,000 compounds, 0.48% hits. activation, % at 3 µM; in the data active = activation above about 15%;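 also: untransfected CHO-K1 host cells lacking M1 receptor as counterscreen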
CHRM4 PAM: CHRM4 positive allosteric modulation; P08173; 360,000 compounds, 0.4% hits; activation, % at 3 µM; CHO-K1 hM4/Gqi5, Fluo-8 calcium fluorescence, ACh EC20; 0% = ACh EC20, 100% = maximal ACh;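 active = activation above its plate's cutoff, the mean activation of sample wells plus 3 SD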
Target sequence (P08173 whole entry, looked up): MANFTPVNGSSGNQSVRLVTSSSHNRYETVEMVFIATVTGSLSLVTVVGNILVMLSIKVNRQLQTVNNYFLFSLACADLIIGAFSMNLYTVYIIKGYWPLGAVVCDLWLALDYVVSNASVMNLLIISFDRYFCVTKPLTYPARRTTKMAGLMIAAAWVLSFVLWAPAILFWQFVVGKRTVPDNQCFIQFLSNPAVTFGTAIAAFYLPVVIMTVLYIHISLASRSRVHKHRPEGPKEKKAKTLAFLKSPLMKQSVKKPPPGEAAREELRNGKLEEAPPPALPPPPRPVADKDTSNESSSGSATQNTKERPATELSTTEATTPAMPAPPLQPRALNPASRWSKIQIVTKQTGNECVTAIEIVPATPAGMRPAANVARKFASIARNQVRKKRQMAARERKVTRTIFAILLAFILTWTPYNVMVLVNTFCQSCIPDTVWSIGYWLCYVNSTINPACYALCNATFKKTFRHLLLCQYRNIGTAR
CHRM4 agonist: CHRM4 agonism in calcium assay. P08173. CHO-K1 hM4/Gqi5, Fluo-8 calcium fluorescence; vehicle 0%, full acetylcholine response 100%. activation, % at 3 µM. 360,000 compounds, 0.14% hits. AID 624127;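 active = activation above the run mean over all test wells plus 3 SD, cut at about 32% in these data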;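 also: peak over basal fluorescence ratio per well then scaled between controls; 0% = DMSO wells and 100% = acetylcholine at EC100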
M1 PAM parental: nonselective activator or artifact in parental CHO-K1 calcium assay. ATP EC20, Fluo-8 calcium fluorescence; 0% at ATP EC20, 100% at ATP max. activation, % at 3 µM. 360,000 compounds, 0.02% hits;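 active = activation above the run cutoff, the mean activation of all test compounds plus 3 SD, cut at about 40% in these data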;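 also: peak over basal fluorescence ratio in a 140 s read after ATP addition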
CHO-K1 Ca antag: counter-screen for M1 antagonists: effect in parental CHO-K1 cells; inhibition, % at 3 µM; ATP-induced calcium, Fluo-8 fluorescence; 360,000 compounds, 0.6% hits; AID 602250;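 active = inhibition above a per-plate cutoff, the plate's mean sample inhibition plus 3 SD, cut at about 24% in these data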;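 also: 0% = DMSO plus EC80 ATP and 100% = DMSO alone without ATP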
CHRM4 antagonist: antagonists of human muscarinic M4 receptor (CHRM4); 360,000 compounds, 0.73% hits; P08173; CHO-hM4 cells, ACh EC80, Fluo-8 calcium fluorescence; inhibition, % at 3 µM;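 active = inhibition above its plate's cutoff, the mean inhibition of sample wells plus 3 SD, cut at about 27% in these data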;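 also: 0% = acetylcholine EC80 with DMSO and 100% = DMSO without agonist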
* = called active by the depositor. In the library only some 2% were active in any assay of this set; here they are far more common.

SMILES	M1 ag parental	CHRM4 PAM	CHRM4 agonist	M1 PAM parental	CHO-K1 Ca antag	CHRM4 antagonist
CC(C)NC(=S)NC(=O)c1ccc(Cl)cc1Cl	1.1	-2.2	-0.6	16.6	-14.1	1.6
Cc1c(NS(=O)(=O)c2cc(C(=O)OCC(=O)N3CCC(C)CC3)ccc2Cl)c(=O)n(-c2ccccc2)n1C	-0.1	-1.6	1.9	-11.2	0.8	-4.5
CC1(C)Cc2c(sc3nc[nH]c(=O)c23)CO1	-0.5	16.6	1.5	-18.8	26.0*	-18.9
COc1ccc(CCNc2nc(-c3cccnc3)nc3ccccc23)cc1OC	6.6	-19.1	15.3	-5.5	22.5	28.2*
O=S(=O)(Nc1nc2ccccc2[nH]1)c1ccc2ccccc2c1	1.7	-32.7	1.6	27.8	-8.3	70.4*
Cc1c(C)c2cc(Cl)c(O)c(CN3CCCC(C)C3)c2oc1=O (centres undefined)	0.0	-20.3	-1.0	13.8	-2.2	28.0*
CC(=O)c1ccc(-c2nnc(CCC(=O)N(C)Cc3cccc4cnccc34)o2)s1	0.8	-13.4	1.2	7.1	-2.5	7.5
O=S(=O)(c1ccc(N2CCCCCC2)nc1)N1CCCC1	0.7	-17.5	-0.1	12.9	3.7	28.6*
Cc1ccc(S(=O)(=O)Cn2nnnc2C(CC(C)C)N2CCN(C3CCCC3)CC2)cc1 (centres undefined)	2.6	-13.6	3.3	-7.1	-3.6	11.4
Cc1ccc(NC(=O)CN2CCCN(S(=O)(=O)c3ccc(Br)s3)CC2)cc1	-0.1	-14.6	0.9	-13.4	23.8*	14.3
CC1(C)C2CCC(C2)C1(C)NC(=O)C[N+](C)(C)C (centres undefined)	22.9*	1.8	1.1	0.9	-7.0	-5.1
CCc1nc2c(OCc3ccc(Cl)cc3)cccn2c1N(C=O)Cc1ccc(OC)cc1	-0.1	-6.5	2.1	4.2	10.1	7.4
O=S(=O)(c1ccc(N2CCOCC2)nc1)N1CCOCC1	0.1	-0.8	-0.9	-1.4	-12.9	-1.6
CC(C)NC(=O)/C(=C/c1cn(-c2ccccc2)nc1-c1cccc([N+](=O)[O-])c1)NC(=O)c1ccccc1	3.8	-2.5	11.3	7.1	-7.1	32.3*
COC(=O)[C@@]1(Sc2ccc(OC)cc2)CC(=O)N[C@@H]1c1ccccc1	3.4	1.3	4.0	-0.9	2.3	-11.9
CNC(=O)C[C@H]1C(=O)N(c2ccc(Br)cc2)C[C@@H]1CSC	-0.1	-0.2	-0.1	-9.8	6.3	1.1
COc1ccccc1Cc1c(-c2ccc(C#N)cc2)nc2ccc(Br)cn12	1.0	5.7	0.4	4.8	-24.8	0.4
CCCCOC(=O)/C=C/c1c(C)[nH]c(=O)[nH]c1=O	-0.2	22.3*	0.7	8.3	-6.8	-2.9
CC1(C)Cc2noc(N)c2C(C)(C)N1O	-0.1	14.6	0.5	-7.8	24.8*	-3.1
Cc1ccc(S(=O)(=O)NCCCN2CCCC2)cc1	2.9	21.1*	5.7	12.8	-11.3	17.3
C=C1SC(Nc2c(C)cc(C)cc2C)=NC12CCCCC2	1.1	-15.5	-1.0	-7.9	-4.3	25.9
COc1ccc(NC(=O)CSc2nnnn2Cc2ccccc2)cc1	1.6	1.7	2.9	21.8	-21.0	-14.4
O=C(NCC1CCCO1)C1CCC(=O)N1Cc1ccccc1Cl (centres undefined)	-0.3	2.4	-0.1	-5.0	24.9*	6.5
CCOC(=O)c1[nH]c2c(c1C)C(=O)CC(c1ccc(F)cc1)C2 (centres undefined)	1.2	-5.0	4.2	-12.5	34.3*	-3.0
O=C(Nc1cccc(Cl)c1)c1cccc(N2C(=O)C3CC=CCC3C2=O)c1 (centres undefined)	17.0*	-10.5	18.4	5.8	-1.7	17.7
SMILES	M1 ag parental	CHRM4 PAM	CHRM4 agonist	M1 PAM parental	CHO-K1 Ca antag	CHRM4 antagonist
COC(=O)c1ccc(N2CCOCC2)c(NC(=O)c2ccco2)c1	-0.4	-7.7	-0.1	16.0	-5.4	28.5*
C[C@H](CO)N1C[C@H](C)[C@@H](CN(C)S(=O)(=O)c2cccs2)Oc2ccc(NS(=O)(=O)c3cn(C)cn3)cc2C1=O	-0.2	-1.4	0.8	-15.3	-8.3	9.1
CC(=O)c1sc(NC(=O)C2(F)C(F)(F)C(F)(F)C(F)(F)C(F)(F)C2(F)F)nc1C	12.6	-13.8	14.4	1.9	25.6*	12.2
CO/N=C/CC(=O)Nc1ccc(F)cc1F	0.1	-0.7	0.6	21.4	-24.6	-3.2
O=C1C=CC2(O[C@H](c3ccccc3)[C@@H](c3ccccc3)O2)[C@H](Sc2ccccc2O)C1	0.5	-4.8	1.3	2.8	3.8	56.9*
CC(C)(C)c1cc(=O)[nH]c(SCc2ccccc2Cl)n1	-0.1	10.3	-2.0	-1.0	-8.4	6.8
O=C1c2[nH]nc(-c3ccccc3O)c2C(c2cccc(Cl)c2)N1Cc1ccco1 (centres undefined)	0.1	-3.2	-1.6	-8.9	23.8*	17.0
O=C(CCN1CCN(CCO)CC1)Nc1ccc(OCc2ccccc2)cc1	0.5	-1.4	0.8	4.7	0.3	-0.1
N#Cc1cc2cc3ccccc3nc2n2c(=O)c3ccccc3nc12	2.6	-3.5	4.8	10.9	-23.5	5.1
CC1=C(C(=O)N2CCCC(C(=O)c3cccc(C(F)(F)F)c3)C2)OCCO1 (centres undefined)	3.6	0.0	3.2	16.6	-5.3	-6.8
COc1ccc(C(=O)Nc2c3c(nn2-c2ccc([N+](=O)[O-])cc2)CS(=O)(=O)C3)cc1	17.9*	-2.4	1.6	0.5	7.5	3.6
CCOc1ccc(-c2cc(N3C(=O)Nc4ccccc4N3O)n[nH]2)cc1	-0.3	0.5	0.3	-0.2	-0.7	2.2
Cc1ccc(N2C(=O)CCSC23C(=O)Nc2ccccc23)cc1 (centres undefined)	0.0	-17.8	0.6	0.3	5.4	27.1*
CC(Oc1ccccc1)C(=O)N1CCN(c2ccc(N3CCOCC3)nn2)CC1 (centres undefined)	1.2	-0.3	0.5	10.3	-1.5	-10.5
CCCCOc1ccc(S(=O)(=O)NC(=O)C2(C)CCN2C(=O)c2c(C)noc2C)cc1 (centres undefined)	-0.3	18.8*	1.0	4.1	-5.8	-2.8
CCCCC(c1nc2ccccc2[nH]1)n1c(=O)c(-c2ccccc2)nc2cc(C)c(C)cc21 (centres undefined)	-0.5	20.9*	2.1	-10.4	1.1	-2.3
Cc1ccc(NC(=O)c2ccc(CN3CCc4ccccc4C3)cc2)cc1	0.5	-4.0	1.7	18.2	-9.9	-6.6
CC(C)(C)OC(=O)CNC(=O)c1[nH]cnc1C(=O)NCCCCCNC(=O)OC(C)(C)C	16.6*	-14.5	34.5*	-1.5	-5.3	22.5

Screening results (PubChem)
